Experimental data reported in the supplement of paper PMC10849652.
Of roughly 7,900 targets only a part is listed; those with a hit were picked by preference. About 0.6% of all pairs of compound and target were hits. Values without a mark were called inactive.

What was measured:
Test in all cases: log2 fold change, soluble protein after heating vs DMSO (PISA); higher = thermal stabilisation; K562 cells, 10 uM, 30 min; active = over 0.2 and 3.5 SD of the protein, either way, in both replicates (recomputed)
[1] = compound: CC[C@@H]1C(=O)N(C)c2cnc(Nc3ccc(C(=O)NC4CCN(C)CC4)cc3OC)nc2N1C1CCCC1
In short: (§1)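 Quantification of soluble protein used TMTpro 16plex LC-MS/MS, with channel sums equalised. Samples were the supernatant after 21,000xg for 90 min of pooled aliquots from K562 cells (2×10^6 cells/mL) treated with 10 μM compound for 30 min, heated for 3 min over 48°C-58°C, and extracted in PBS with 0.5% NP-40 at 4°C. Values, from duplicates, describe thermal stability against control samples on a log2 fold-change scale.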

[2] = compound: CC[C@@H]1C(=O)N(C)c2cnc(Nc3ccc(C(=O)N[C@H]4CC[C@H](N5CCN(CC6CC6)CC5)CC4)cc3OC)nc2N1C(C)C [volasertib]
In short: as §1

[3] = compound: CC[C@H](C)N1C=C(C2=C(C=C(C=C21)C3=CN=C(C=C3)N4CCNCC4)C(=O)NCC5=C(C=C(NC5=O)C)C)C
In short: as §1

[4] = compound: CC[C@H](C)[C@@H](C(=O)N[C@@H]([C@@H](C)O)C(=O)N[C@@H](CC(C)C)C(=O)[C@]1(CO1)C)NC(=O)[C@H]([C@@H](C)CC)N(C)C(=O)C [epoxomicin]
In short: as §1

[5] = compound: CCn1c(C(=O)N(C2CC2)C2CC2)cc2c3c(ncn3C)c(Nc3cc(C)n(C)n3)nc21
In short: as §1

[6] = compound: CCn1cc(-c2ccnc3[nH]c(-c4cccc(CN(C)C)c4)cc23)c(-c2ccc(NC(=O)N(C)C)cc2)n1
In short: as §1

[7] = compound: CN(C)CC(=O)Nc1ccc2[nH]c(=O)c3ccccc3c2c1
In short: as §1

[8] = compound: CN(CCOC1=CC=C(C=C1)C[C@H]2C(=O)NC(=O)S2)C3=CC=CC=N3 (racemic) [rosiglitazone]
In short: as §1

[9] = compound: CN1C2=C(C3=C1C(=O)N(N=C3)CC4=CC(=CC=C4)N)SC(=C2)S(=O)C
In short: as §1

[10] = compound: CN1CCC(CNc2ccc3ncc(-c4cccc(OC(F)(F)F)c4)n3n2)CC1
In short: as §1

[11] = compound: CN1CCN(CCOc2cc(OC3CCOCC3)c3c(Nc4c(Cl)ccc5c4OCO5)ncnc3c2)CC1 [saracatinib]
In short: as §1

[12] = compound: CN1CCN(c2nc(C3=C(c4c[nH]c5ccccc45)C(=O)NC3=O)c3ccccc3n2)CC1 [sotrastaurin]
In short: as §1

[13] = compound: CN1CC[C@H](c2c(O)cc(O)c3c(=O)cc(-c4ccccc4Cl)oc23)[C@H](O)C1 [alvocidib]
In short: as §1

[14] = compound: CN1CCc2c(c3ccccc3n2Cc2ccc(C(=O)NO)cc2)C1 [Tubastatin A]
In short: as §1

[15] = compound: CNC(=O)C1=CC=CC=C1NC2=NC(=NC=C2Cl)NC3=C(C=C(C=C3)N4CCOCC4)OC
In short: as §1

[16] = compound: CNC(=O)c1ccc(Nc2ncc(C(F)(F)F)c(NCc3nccnc3N(C)S(C)(=O)=O)n2)cc1 [defactinib]
In short: as §1

[17] = compound: CNCc1ccc(-c2[nH]c3cc(F)cc4c3c2CCNC4=O)cc1 [rucaparib]
In short: as §1

[18] = compound: CNc1nc(-c2ccc3c(N)n[nH]c3c2)cc(N2C[C@@H](C(=O)NC3CCCCC3)CC[C@H]2C)n1
In short: as §1

[19] = compound: COC(=O)N[C@@H](C)CNc1nccc(-c2cn(C(C)C)nc2-c2cc(Cl)cc(NS(C)(=O)=O)c2F)n1 [encorafenib]
In short: as §1

[20] = compound: COC(=O)[C@H](CCSC)NC(=O)C1=C(C=C(C=C1)NC[C@H](CS)N)C2=CC=CC=C2
In short: as §1

Sequence of UniProt Q9ULC5 (Q9ULC5 whole entry, looked up): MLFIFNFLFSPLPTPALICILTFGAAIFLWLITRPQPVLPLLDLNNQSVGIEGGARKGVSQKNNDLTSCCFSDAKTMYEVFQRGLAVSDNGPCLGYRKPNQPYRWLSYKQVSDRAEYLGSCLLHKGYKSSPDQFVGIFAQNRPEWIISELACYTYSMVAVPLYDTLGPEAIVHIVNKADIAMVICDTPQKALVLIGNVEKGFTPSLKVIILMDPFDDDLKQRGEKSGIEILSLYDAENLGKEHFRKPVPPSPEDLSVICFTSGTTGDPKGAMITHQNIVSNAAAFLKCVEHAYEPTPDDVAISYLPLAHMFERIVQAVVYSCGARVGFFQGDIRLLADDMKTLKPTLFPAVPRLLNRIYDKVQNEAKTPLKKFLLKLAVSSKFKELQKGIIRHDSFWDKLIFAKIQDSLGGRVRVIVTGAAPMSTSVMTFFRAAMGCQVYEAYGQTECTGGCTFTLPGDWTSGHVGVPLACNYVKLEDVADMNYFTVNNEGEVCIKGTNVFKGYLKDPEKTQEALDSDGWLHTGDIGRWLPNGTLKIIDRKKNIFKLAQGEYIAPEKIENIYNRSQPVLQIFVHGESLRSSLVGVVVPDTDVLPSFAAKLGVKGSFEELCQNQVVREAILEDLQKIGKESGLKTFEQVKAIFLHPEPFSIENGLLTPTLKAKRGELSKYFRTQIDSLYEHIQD
Sequence of UniProt P49189 (P49189 whole entry, looked up): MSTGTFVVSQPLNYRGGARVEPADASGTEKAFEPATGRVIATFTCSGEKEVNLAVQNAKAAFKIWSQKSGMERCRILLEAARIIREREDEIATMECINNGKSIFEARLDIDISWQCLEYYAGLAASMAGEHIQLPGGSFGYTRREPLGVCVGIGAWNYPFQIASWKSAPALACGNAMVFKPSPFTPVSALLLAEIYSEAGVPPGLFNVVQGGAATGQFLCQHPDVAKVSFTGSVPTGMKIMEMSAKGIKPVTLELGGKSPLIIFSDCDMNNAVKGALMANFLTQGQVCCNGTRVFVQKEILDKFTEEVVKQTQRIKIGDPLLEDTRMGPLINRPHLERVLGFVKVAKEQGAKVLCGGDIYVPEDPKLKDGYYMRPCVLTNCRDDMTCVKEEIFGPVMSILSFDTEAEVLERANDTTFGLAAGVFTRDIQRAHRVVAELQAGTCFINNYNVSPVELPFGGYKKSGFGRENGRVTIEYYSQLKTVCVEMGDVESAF
Sequence of UniProt P21283 (P21283 whole entry, looked up): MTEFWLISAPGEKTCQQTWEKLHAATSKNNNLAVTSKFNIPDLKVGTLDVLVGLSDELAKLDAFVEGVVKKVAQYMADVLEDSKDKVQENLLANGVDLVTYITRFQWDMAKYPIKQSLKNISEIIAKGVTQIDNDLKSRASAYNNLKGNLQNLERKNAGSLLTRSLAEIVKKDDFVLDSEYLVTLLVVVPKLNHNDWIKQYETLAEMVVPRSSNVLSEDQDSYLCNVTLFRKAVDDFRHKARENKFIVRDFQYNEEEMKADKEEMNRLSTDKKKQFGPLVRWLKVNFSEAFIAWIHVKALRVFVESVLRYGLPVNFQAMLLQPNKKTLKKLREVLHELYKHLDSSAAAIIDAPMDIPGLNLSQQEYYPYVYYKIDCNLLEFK
Sequence of UniProt Q14137 (Q14137 whole entry, looked up): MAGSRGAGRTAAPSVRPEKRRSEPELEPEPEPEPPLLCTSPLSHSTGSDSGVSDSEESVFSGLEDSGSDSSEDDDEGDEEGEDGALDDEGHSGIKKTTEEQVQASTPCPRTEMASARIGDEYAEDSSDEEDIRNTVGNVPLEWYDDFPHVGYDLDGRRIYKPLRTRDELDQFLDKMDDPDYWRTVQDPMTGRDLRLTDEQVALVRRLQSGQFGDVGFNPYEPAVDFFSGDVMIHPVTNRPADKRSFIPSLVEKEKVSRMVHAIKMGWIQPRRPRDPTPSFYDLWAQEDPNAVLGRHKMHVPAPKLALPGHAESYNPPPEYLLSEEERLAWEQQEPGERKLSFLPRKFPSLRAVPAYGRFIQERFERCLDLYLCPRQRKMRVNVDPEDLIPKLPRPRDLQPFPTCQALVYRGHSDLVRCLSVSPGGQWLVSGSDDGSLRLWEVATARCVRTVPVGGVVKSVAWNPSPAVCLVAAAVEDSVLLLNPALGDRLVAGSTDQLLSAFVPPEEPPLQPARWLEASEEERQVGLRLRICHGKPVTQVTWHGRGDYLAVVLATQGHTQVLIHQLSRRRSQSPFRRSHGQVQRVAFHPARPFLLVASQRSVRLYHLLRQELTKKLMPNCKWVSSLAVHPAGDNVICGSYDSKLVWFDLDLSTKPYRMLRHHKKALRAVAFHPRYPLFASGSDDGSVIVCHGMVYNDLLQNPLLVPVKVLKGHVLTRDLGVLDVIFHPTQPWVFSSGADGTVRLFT
Sequence of UniProt P08758 (P08758 whole entry, looked up): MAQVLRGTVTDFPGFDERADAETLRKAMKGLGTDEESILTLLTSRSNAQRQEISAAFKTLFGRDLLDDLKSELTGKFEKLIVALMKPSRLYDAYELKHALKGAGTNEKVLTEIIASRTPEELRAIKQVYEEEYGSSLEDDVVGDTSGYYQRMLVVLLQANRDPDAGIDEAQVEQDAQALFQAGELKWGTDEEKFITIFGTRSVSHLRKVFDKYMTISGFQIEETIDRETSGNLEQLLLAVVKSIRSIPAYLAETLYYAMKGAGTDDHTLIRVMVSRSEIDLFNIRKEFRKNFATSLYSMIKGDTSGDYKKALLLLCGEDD
Sequence of UniProt P56211 (P56211 whole entry, looked up): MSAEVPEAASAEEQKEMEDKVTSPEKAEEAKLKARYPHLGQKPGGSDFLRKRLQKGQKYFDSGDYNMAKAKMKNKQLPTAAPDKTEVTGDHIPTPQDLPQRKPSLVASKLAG
Sequence of UniProt Q8N6S5 (Q8N6S5 whole entry, looked up): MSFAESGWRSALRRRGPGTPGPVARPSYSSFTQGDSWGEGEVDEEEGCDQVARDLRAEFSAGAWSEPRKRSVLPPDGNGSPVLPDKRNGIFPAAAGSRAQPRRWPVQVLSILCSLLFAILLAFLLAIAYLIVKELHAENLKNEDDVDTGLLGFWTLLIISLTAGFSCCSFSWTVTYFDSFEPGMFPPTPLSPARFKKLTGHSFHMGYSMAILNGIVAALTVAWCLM
Sequence of UniProt Q8NHH9 (Q8NHH9 whole entry, looked up): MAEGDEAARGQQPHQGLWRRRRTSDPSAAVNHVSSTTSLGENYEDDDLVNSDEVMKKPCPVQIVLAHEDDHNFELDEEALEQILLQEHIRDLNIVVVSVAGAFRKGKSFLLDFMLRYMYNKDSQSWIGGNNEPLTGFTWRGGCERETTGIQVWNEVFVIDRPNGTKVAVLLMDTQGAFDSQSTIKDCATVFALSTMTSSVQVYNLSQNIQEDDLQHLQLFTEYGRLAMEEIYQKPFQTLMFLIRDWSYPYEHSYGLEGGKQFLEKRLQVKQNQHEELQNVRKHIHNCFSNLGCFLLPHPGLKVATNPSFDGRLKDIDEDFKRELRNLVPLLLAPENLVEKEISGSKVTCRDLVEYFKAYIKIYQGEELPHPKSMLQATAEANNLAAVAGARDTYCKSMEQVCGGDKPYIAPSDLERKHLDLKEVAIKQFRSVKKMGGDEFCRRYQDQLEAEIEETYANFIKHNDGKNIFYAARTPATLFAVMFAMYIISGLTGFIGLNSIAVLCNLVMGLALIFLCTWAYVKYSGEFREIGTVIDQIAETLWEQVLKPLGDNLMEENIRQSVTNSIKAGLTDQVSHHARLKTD
Sequence of UniProt Q9ULX6 (Q9ULX6 whole entry, looked up): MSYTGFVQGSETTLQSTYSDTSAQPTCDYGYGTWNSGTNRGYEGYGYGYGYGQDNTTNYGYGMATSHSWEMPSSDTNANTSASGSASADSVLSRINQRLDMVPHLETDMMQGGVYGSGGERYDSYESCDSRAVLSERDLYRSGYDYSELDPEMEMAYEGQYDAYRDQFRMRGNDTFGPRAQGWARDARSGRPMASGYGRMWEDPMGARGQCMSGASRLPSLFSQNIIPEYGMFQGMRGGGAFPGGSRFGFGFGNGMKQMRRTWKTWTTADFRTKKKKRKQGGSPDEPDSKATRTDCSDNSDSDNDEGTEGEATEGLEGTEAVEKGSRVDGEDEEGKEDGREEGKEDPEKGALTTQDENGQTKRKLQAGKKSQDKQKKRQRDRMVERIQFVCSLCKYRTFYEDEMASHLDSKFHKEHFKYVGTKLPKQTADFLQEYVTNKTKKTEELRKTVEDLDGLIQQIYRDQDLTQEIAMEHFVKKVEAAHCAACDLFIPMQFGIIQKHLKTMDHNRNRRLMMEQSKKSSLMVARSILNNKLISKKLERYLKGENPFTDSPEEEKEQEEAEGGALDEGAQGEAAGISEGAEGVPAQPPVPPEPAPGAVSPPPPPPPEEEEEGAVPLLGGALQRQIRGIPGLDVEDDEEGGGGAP
Sequence of UniProt Q9UII2 (Q9UII2 whole entry, looked up): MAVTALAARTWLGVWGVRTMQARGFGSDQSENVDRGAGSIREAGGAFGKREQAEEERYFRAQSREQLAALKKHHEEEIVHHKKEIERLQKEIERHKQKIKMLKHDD
Sequence of UniProt Q9Y679 (Q9Y679 whole entry, looked up): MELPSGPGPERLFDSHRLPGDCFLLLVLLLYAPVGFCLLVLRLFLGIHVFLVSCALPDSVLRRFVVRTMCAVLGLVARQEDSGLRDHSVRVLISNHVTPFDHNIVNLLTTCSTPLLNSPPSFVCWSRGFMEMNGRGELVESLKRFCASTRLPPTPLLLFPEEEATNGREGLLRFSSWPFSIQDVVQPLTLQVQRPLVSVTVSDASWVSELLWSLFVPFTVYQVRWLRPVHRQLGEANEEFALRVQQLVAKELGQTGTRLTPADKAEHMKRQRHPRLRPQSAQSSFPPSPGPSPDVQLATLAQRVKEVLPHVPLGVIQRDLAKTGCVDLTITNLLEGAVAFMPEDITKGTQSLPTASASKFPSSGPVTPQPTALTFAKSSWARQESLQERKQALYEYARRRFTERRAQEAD
Sequence of UniProt P24666 (P24666 whole entry, looked up): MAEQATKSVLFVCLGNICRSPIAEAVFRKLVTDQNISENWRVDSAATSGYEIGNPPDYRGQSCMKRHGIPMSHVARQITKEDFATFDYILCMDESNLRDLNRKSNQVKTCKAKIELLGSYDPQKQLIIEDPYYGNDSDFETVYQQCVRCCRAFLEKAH

Target | log2 fold change [1] | log2 fold change [2] | log2 fold change [3] | log2 fold change [4] | log2 fold change [5] | log2 fold change [6] | log2 fold change [7] | log2 fold change [8] | log2 fold change [9] | log2 fold change [10] | log2 fold change [11] | log2 fold change [12] | log2 fold change [13] | log2 fold change [14] | log2 fold change [15] | log2 fold change [16] | log2 fold change [17] | log2 fold change [18] | log2 fold change [19] | log2 fold change [20]
BOP1 (UniProt Q14137) | -0.072 | -0.328 | 0.019 | 0.002 | -0.023 | -0.075 | 0.009 | -0.053 | 0.228 | 0.141 | 0.011 | -0.043 | -0.082 | -0.013 | 0.015 | -0.157 | 0.066 | -0.016 | 0.155 | 0.046
ATP5IF1 (UniProt Q9UII2) | -0.149 | 0.141 | -0.078 | -0.041 | 0.021 | 0.013 | -0.13 | -0.02 | -0.04 | 0.037 | -0.111 | 0.111 | 0.013 | -0.039 | -0.014 | 0.046 | -0.011 | 0.011 | -0.063 | -0.244 (active)
ARL6IP6 (UniProt Q8N6S5) | 0.154 | -0.007 | -0.043 | -0.086 | -0.074 | 0.004 | 0.004 | 0.005 | 0.029 | 0.01 | 0.192 | 0.005 | -0.082 | -0.014 | -0.099 | -0.053 | 0.009 | 0.004 | 0.015 | -0.035
ACSL5 isoform 3 (UniProt Q9ULC5) | -0.013 | -0.088 | 0.029 | 0.005 | 0.03 | -0.068 | -0.084 | -0.009 | -0.216 | -0.361 (active) | 0.058 | 0.078 | -0.082 | -0.057 | 0.071 | -0.063 | 0.005 | -0.132 | -0.072 | 0
ATP23 (UniProt Q9Y6H3) | -0.007 | 0.004 | -0.078 | 0.016 | 0.059 | 0.055 | -0.045 | -0.011 | -0.087 | -0.478 (active) | 0.029 | 0.04 | -0.031 | -0.056 | 0.055 | 0.028 | 0.096 | 0.041 | 0.001 | 0.01
ARL1 (UniProt P40616) | 0.072 | -0.113 | 0.023 | 0.028 | 0.014 | -0.05 | 0.025 | 0.032 | -0.157 | 0.059 | 0.117 | -0.049 | -0.068 | 0.031 | -0.017 | 0.03 | -0.012 | 0.058 | 0.117 | -0.178
ATL2 (UniProt Q8NHH9) | 0.031 | 0.037 | 0.066 | 0.092 | -0.051 | -0.127 | 0.028 | 0.017 | -0.078 | -0.032 | -0.032 | 0.05 | -0.05 | 0.047 | 0.005 | 0.008 | 0.019 | 0.035 | 0.005 | 0.008
AKAP8L (UniProt Q9ULX6) | -0.14 | -0.394 (active) | 0.059 | 0.072 | -0.074 | -0.039 | 0.043 | 0.101 | 0.171 | -0.25 | -0.127 | -0.203 | -0.21 | 0.055 | -0.097 | -0.477 (active) | -0.008 | 0.027 | 0.025 | 0.049
ACP1 (UniProt P24666) | 0.084 | -0.102 | -0.001 | 0.03 | -0.034 | 0.077 | 0.12 | 0.167 | 0.099 | -0.061 | -0.031 | -0.054 | -0.111 | 0.141 | -0.1 | -0.044 | 0.12 | 0.123 | 0.035 | -0.111
ARPP19 (UniProt P56211) | 0.013 | 0.016 | -0.01 | 0.041 | 0.029 | -0.052 | 0.032 | 0.001 | 0.069 | -0.041 | -0.002 | 0.01 | 0.032 | -0.047 | -0.015 | -0.089 | -0.05 | -0.056 | -0.016 | 0.002
ATP11A (UniProt P98196) | 0.266 | 0.058 | -0.094 | 0.001 | 0.026 | -0.022 | 0.031 | 0.045 | -0.083 | 0.084 | 0.082 | 0.094 | 0.059 | 0.007 | -0.002 | -0.093 | 0.192 | 0.044 | 0.008 | 0.017
ANXA5 (UniProt P08758) | -0.084 | -0.214 (active) | 0.04 | 0.068 | 0.002 | -0.041 | 0.012 | 0.007 | -0.04 | -0.042 | -0.023 | -0.038 | -0.083 | -0.006 | 0.039 | -0.082 | -0.001 | 0.012 | 0.083 | -0.062
ATP6V1C1 (UniProt P21283) | 0.027 | -0.196 | 0.066 | 0.064 | -0.022 | -0.282 (active) | -0.008 | 0.032 | 0.069 | 0.377 (active) | -0.193 | -0.07 | 0.026 | 0.059 | -0.034 | -0.011 | 0.137 | 0.004 | 0.083 | -0.013
APPL1 (UniProt Q9UKG1) | -0.149 | -0.317 (active) | 0.058 | -0.044 | 0.038 | -0.021 | 0.02 | 0.044 | -0.113 | -0.065 | 0.029 | -0.004 | -0.179 | 0.002 | 0.027 | 0.037 | -0.095 | -0.03 | 0.03 | -0.029
ALDH9A1 (UniProt P49189) | -0.035 | 0.009 | 0.111 | -0.011 | 0.095 | -0.005 | 0 | -0.062 | -0.015 | 0.016 | 0.005 | 0.032 | -0.088 | -0.019 | 0.016 | -0.008 | -0.014 | -0.041 | 0.023 | -0.058
AUP1 (UniProt Q9Y679) | -0.132 | -0.253 | 0.032 | 0.046 | -0.002 | -0.028 | 0.089 | 0.12 | 0.014 | -0.24 (active) | 0.052 | -0.116 | -0.062 | 0.031 | -0.062 | -0.015 | -0.04 | -0.041 | 0.029 | -0.037
